GLP1R inv ag = inverse agonists of human GLP-1 receptor | actives 1.6% (n = 410,000) | HEK293 GLP-1R CRE-luciferase, luminescence, 24 h; GLP-1R form is constitutively active | Potency, µM (series often up to 38.3 µM), without a hit: at the top dose activity change, negative = inhibition, most hits filed as inhibitors | P43220; also: % is scaled to controls: 0 for no effect and ±100 for the full control effect; nearly all actives have a fitted effect of over 55% in size
Target sequence (P43220 whole entry, looked up): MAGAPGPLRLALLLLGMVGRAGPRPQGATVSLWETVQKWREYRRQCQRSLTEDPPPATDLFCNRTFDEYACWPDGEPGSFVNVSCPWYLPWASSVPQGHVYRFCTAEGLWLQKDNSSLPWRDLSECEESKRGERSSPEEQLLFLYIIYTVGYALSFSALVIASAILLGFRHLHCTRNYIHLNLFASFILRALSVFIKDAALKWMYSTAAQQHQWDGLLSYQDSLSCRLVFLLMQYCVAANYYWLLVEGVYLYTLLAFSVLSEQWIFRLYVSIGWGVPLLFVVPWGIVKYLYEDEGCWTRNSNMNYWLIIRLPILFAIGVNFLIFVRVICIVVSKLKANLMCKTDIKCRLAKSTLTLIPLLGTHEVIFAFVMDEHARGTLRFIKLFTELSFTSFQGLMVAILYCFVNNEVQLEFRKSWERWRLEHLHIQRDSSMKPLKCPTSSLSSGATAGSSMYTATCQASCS
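qHTS in 1536-well format: reporter HEK293 cells expressing constitutive GLP-1R activity in DMEM + 10% Nu serum, 24 hr with compounds at 37 deg C, luminescence read after 12 min with detection reagent.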
HepG2 viability = counter-screen for TGF-b inhibitors: cytotoxicity in HepG2 cells | HepG2 CAGA-GFP viability, ATP luminescence, 18 h | actives 0.76% (n = 410,000) | Potency, µM (highest dose often 46.1 µM), for the others: at the top dose activity change, negative = cytotoxicity, hits mostly cytotoxic
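CellTiter-Glo luminescence gave cytotoxicity after 18 hours at 37 degrees C. The cells were HepG2 CAGA-GFP in 1% FBS DMEM, stimulated with 500 pg/mL TGF-beta after compound addition. %Activity was normalised to no-cell wells (complete cell-killing) and DMSO (no toxicity), and curves were fitted and classified.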
GLP-1R agonist = GLP-1 receptor (human) agonism; AID 624172; HEK293 GLP-1R CRE-luciferase, luminescence, 4-6 h; cells express a hypersensitive GLP-1R form; Potency, µM (doses to about 45.6 µM), for inactives: at the top dose activation, actives largely listed as activators; actives 0.007% (n = 380,000); also: % of control where 0% means no effect
ATXN2 expr inh = reduces ATXN2 reporter expression in HEK-293 cells; Potency, µM (top dose mostly 57 µM), for the others: top-dose activity change, negative = inhibition, most hits filed as inhibitors; actives 0.72% (n = 360,000); AID 1745845; HEK-293 ATXN2-luciferase reporter, luminescence, 24 h; also: % is scaled to controls: 0 for no effect and ±100 for the full control effect; nearly all actives have a fitted effect of over 55% in size
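ATXN2-luciferase reporter cells (luciferase flanked by upstream and downstream ATXN2 gene portions) were treated 24 h at 37 °C with compounds at up to 57 uM. SteadyGlo luminescence gave expression; GF-AFC fluorescence gave viability.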
TGFb SMAD3 inh = blocks TGF-b signaling; HepG2 CAGA-GFP TGF-b/SMAD3 reporter, GFP fluorescence, 18 h; TGF-beta stimulated, 500 pg/mL final; Potency, µM (top dose mostly 46.1 µM), for inactives: at the highest dose activity, negative = inhibition, actives largely listed as inhibitors; actives 1.2% (n = 410,000); AID 588855; also: % is scaled to controls: 0 for no effect and ±100 for the full control effect; nearly all actives have a fitted effect of over 65% in size
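First, reporter cells (HEPG2 CAGA-GFP) rested 2 h at 37 degrees C. Next, compounds were pinned in and TGF-beta added to 500 pg/mL final. After 18 h, GFP was imaged per cell and summed per well.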
ATXN viability = reduces viability in counter-screen for ATXN expression inhibitors; S2 cells (HEK-293 line with an ATXN2-luciferase reporter) viability, CellTiter-Fluor protease fluorescence, 24 h; Potency, µM (titrated, usually from 56.7 µM), most hits filed as cytotoxic; actives 0.49% (n = 400,000); also: nearly all actives have a fitted effect of over 40% in size
Numbers without * were called inactive. In the library only some 3.7% were active in any assay of this set; here they are far more common. Calls follow the shape of the dose curve; as a rule, active = well fitted curve in the direction sought with a large enough effect; inconclusive = small, poorly fitted or top-dose-only effect, or another doubt; inactive = no such curve, though single readings can be large; an effect the other way counts as inactive or inconclusive. Potency is read from the fitted curve at half-maximal effect.

What do the screens show for `N#CC1=C(N)OC2=C(CCc3ccccc32)C1c1ccccc1` (stereo not given)?
GLP1R inv ag: 1.26µM*; HepG2 viability: -103.8%; GLP-1R agonist: 14.0%; ATXN2 expr inh: -16.7%; TGFb SMAD3 inh: inconclusive; ATXN viability: inconclusive

How did CCN(CC)CCN1CCN(c2cncc(-c3cccc(N)c3)n2)CC1 do in these assays?
GLP1R inv ag: 21.5%; HepG2 viability: 2.6%; GLP-1R agonist: 2.4%; ATXN2 expr inh: 1.2%; TGFb SMAD3 inh: -6.4%; ATXN viability: inconclusive

How did CCC(=O)c1ccc(OCC(O)CN(CCc2ccccc2)Cc2ccccc2)cc1 (stereo not given) do in these assays?
GLP1R inv ag: 8.91µM*; HepG2 viability: -34.6%; GLP-1R agonist: 4.8%; ATXN2 expr inh: inconclusive; TGFb SMAD3 inh: inconclusive; ATXN viability: inactive

Results for CC(C)(C)n1ncc2c(=O)n(Cc3ccc(F)cc3F)cnc21 ?
HepG2 viability: -23.9%; TGFb SMAD3 inh: 5.2%

How did Cc1noc2ncnc(N3CCCC(C(=O)Nc4cccc(C(F)(F)F)c4)C3)c12 (stereo not given) do in these assays?
GLP1R inv ag: inconclusive; HepG2 viability: -13.2%; ATXN2 expr inh: 20µM*; TGFb SMAD3 inh: inconclusive

What do the screens show for `CCCCCCCCCN(CCCCCCCCC)c1ccc(/C=C/c2ccnc3ccccc23)cc1`?
HepG2 viability: 12.1%; TGFb SMAD3 inh: 17.6%

How did O=C(CN(C1CCCCC1)S(=O)(=O)c1ccc(F)cc1)NCC1CCCO1 (stereo not given) do in these assays?
GLP1R inv ag: 0.9%; HepG2 viability: 7.08µM*; GLP-1R agonist: 15.5%; ATXN2 expr inh: -5.8%; TGFb SMAD3 inh: 4.47µM*; ATXN viability: inconclusive

What do the screens show for `CCc1ccc(OCC(=O)NC(NC(=S)Nc2ccccc2)C(Cl)(Cl)Cl)cc1` (stereo not given)?
GLP1R inv ag: 3.98µM*; HepG2 viability: 11.2µM*; GLP-1R agonist: 3.6%; ATXN2 expr inh: inconclusive; TGFb SMAD3 inh: inconclusive; ATXN viability: inactive

How did CCn1cc(C(=O)NCCCN2CCC(C)CC2)c(=O)c2cc(S(=O)(=O)N(C)C3CCCCC3)ccc21 do in these assays?
GLP1R inv ag: 10µM*; HepG2 viability: -41.1%; GLP-1R agonist: 6.6%; ATXN2 expr inh: -32.3%; TGFb SMAD3 inh: inconclusive; ATXN viability: inconclusive

Results for O=C(N/N=C/c1cccs1)c1n[nH]c2c1CCCC2 ?
GLP1R inv ag: 3.16µM*; HepG2 viability: -45.6%; GLP-1R agonist: -1.7%; ATXN2 expr inh: 15µM*; TGFb SMAD3 inh: 5.9%; ATXN viability: inactive

Results for CCn1c(CN2CCN(c3cccc(Cl)c3)CC2)nc2c1c(=O)[nH]c(=O)n2C ?
GLP1R inv ag: -16.2%; HepG2 viability: -14.1%; GLP-1R agonist: 3.7%; ATXN2 expr inh: -35.6%; TGFb SMAD3 inh: inconclusive; ATXN viability: inactive

Results for NC(c1csc(NC(=O)c2cccc(OC(F)(F)F)c2)n1)c1ccccc1Cl (stereo not given) ?
GLP1R inv ag: inconclusive; HepG2 viability: -83.7%; GLP-1R agonist: 0.6%; ATXN2 expr inh: 31.6µM*; TGFb SMAD3 inh: 11.2µM*; ATXN viability: inconclusive

What do the screens show for `C=CCNc1nc(NCc2cccc(OC)c2)c2sc(-c3ccccc3)cc2n1`?
GLP1R inv ag: inconclusive; HepG2 viability: 11.2µM*; GLP-1R agonist: 10.2%; ATXN2 expr inh: inconclusive; TGFb SMAD3 inh: inconclusive; ATXN viability: inconclusive

What do the screens show for `Cc1cccc(N(Cc2cc(=O)[nH]c3ccccc23)C(=O)CCl)c1`?
GLP1R inv ag: 2.51µM*; HepG2 viability: -13.3%; GLP-1R agonist: -9.6%; TGFb SMAD3 inh: -12.0%; ATXN viability: inconclusive

How did C=C1C=C(C)n2ncc(C(=O)Nc3ccccc3C(=O)OC)c2N1 do in these assays?
HepG2 viability: -0.8%; TGFb SMAD3 inh: -0.8%
